# According to PMC7862700, “An all-to-all approach to the identification of sequence-specific readers for epigenetic DNA modifications on cytosine”:
# Experiments:
# Test in all cases: DAPPL (digital affinity profiling via proximity ligation, sequencing); 10 mM Tris-HCl pH 7.5, 50 mM NaCl, 1 mM DTT, 4% glycerol, room temperature, 30 min; GST-TFs on glutathione beads, 16-mer random dsDNA library, 0.1% formaldehyde crosslink after washing; high values mean tight binding
# FEV = biological target: T1, FEV (Homo sapiens, UniProt Q99581 1-238); settings: protein: recombinant; tags: N-terminal GST; dsDNA, one strand shown
# T1 sequence: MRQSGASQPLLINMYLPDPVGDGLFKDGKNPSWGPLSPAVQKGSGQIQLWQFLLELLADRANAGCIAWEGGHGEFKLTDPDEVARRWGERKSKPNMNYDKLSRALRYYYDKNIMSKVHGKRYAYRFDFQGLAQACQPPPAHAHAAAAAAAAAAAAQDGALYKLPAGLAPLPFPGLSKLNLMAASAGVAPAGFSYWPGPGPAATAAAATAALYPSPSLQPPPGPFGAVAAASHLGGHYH
# Method in brief: (§1)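 Sequencing on an Illumina NextSeq500 followed washing, crosslinking with 0.1% formaldehyde, proximity ligation (BsaI/T4 ligase, 1 h, 37 °C) and PCR amplification of pools that had been incubated for 30 min at room temperature with 200 nmole of a random double-stranded 16-mer DNA library in Tris/NaCl/DTT/glycerol buffer. Each pool held DNA-barcoded human transcription factors, expressed in yeast as GST fusions and captured on glutathione beads, plus a tag-only sample. Binding signal is a hexamer's read frequency for a factor divided by its frequency in the tag-only sample.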
# ETV5 = ETV5 (Homo sapiens, UniProt P41161 1-510); settings: protein: recombinant; tags: N-terminal GST; dsDNA, one strand shown
# Method in brief: as §1
# HSF1 = HSF1 (Homo sapiens, UniProt Q00613 1-529); settings: protein: recombinant; tags: N-terminal GST; chain copies: 3; dsDNA, one strand shown
# Method in brief: as §1
# SPIC = biological target: T2, SPIC (Homo sapiens, UniProt Q8N5J4 1-248); settings: protein: recombinant; tags: N-terminal GST; dsDNA, one strand shown
# T2 sequence: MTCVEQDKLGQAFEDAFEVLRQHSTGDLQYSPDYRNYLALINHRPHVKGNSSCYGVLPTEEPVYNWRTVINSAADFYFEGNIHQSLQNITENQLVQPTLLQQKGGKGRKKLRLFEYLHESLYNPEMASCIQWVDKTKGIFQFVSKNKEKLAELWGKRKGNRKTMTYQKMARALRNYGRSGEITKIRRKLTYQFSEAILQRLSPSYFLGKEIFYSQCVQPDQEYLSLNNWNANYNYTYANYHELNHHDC
# Method in brief: as §1
# ELF4 = ELF4 (Homo sapiens, UniProt Q99607 1-663); settings: protein: recombinant; tags: N-terminal GST; dsDNA, one strand shown
# Method in brief: as §1
# ELK4 = biological target: T3, ELK4 (Homo sapiens, UniProt P28324-2 1-405); settings: protein: recombinant; tags: N-terminal GST; dsDNA, one strand shown
# T3 sequence: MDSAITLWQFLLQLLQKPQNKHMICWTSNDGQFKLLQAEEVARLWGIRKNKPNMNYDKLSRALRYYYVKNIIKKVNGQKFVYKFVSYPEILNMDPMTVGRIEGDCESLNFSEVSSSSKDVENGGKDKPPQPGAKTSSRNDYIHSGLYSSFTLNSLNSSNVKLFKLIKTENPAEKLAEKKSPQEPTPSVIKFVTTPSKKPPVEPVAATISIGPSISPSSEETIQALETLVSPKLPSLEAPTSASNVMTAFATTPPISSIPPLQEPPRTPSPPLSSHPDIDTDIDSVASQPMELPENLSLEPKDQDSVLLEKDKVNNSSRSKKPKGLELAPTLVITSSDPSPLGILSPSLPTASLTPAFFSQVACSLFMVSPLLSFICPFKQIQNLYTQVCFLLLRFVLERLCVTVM
# Method in brief: as §1
# ETV2 = biological target: T4, ETV2 (Homo sapiens, UniProt O00321 1-342); settings: protein: recombinant; tags: N-terminal GST; dsDNA, one strand shown
# T4 sequence: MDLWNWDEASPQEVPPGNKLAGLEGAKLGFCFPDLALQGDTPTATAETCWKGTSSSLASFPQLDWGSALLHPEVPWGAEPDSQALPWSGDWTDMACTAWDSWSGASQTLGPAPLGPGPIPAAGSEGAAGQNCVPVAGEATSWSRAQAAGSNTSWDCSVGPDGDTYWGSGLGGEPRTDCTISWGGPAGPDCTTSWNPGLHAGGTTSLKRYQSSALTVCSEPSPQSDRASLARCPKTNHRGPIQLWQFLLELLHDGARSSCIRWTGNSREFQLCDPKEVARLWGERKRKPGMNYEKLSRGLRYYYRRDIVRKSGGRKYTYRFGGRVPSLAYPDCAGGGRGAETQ
# Method in brief: as §1
# ELF3 = biological target: T5, ELF3 (Homo sapiens, UniProt P78545 1-371); settings: protein: recombinant; tags: N-terminal GST; dsDNA, one strand shown
# T5 sequence: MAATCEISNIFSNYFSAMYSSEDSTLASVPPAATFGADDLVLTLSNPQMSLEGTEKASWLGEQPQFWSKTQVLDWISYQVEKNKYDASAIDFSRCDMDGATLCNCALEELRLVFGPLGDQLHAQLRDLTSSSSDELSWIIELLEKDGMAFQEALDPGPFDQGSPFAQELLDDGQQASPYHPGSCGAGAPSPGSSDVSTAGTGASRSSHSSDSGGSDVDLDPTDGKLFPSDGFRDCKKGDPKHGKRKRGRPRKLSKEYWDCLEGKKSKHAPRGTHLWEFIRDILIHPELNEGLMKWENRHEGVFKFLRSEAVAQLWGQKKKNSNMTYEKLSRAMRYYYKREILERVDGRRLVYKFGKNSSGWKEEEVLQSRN
# Method in brief: as §1
# CRX = CRX (Homo sapiens, UniProt O43186 1-299); settings: protein: recombinant; tags: N-terminal GST; dsDNA, one strand shown
# Method in brief: as §1
# ETV1 = ETV1 (Homo sapiens, UniProt P50549 1-477); settings: protein: recombinant; tags: N-terminal GST; dsDNA, one strand shown
# Method in brief: as §1
# ERF = biological target: T6, ERF (Homo sapiens, UniProt P50548 1-548); settings: protein: recombinant; tags: N-terminal GST; dsDNA, one strand shown
# T6 sequence: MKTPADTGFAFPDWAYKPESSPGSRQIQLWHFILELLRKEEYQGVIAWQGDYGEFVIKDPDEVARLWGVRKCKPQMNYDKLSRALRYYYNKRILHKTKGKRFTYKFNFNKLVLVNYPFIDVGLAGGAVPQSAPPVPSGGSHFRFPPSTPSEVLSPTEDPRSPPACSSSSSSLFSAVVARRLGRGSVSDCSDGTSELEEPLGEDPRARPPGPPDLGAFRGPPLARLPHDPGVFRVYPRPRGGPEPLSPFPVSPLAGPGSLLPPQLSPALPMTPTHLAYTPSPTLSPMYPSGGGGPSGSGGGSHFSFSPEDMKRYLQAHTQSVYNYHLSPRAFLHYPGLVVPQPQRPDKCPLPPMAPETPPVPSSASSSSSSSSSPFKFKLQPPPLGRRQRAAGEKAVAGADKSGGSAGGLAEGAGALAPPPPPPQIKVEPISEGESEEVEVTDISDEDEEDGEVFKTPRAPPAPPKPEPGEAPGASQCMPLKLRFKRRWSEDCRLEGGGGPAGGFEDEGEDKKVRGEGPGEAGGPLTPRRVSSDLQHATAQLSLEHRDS
# Method in brief: as §1
# ETV3L = biological target: T7, ETV3L (Homo sapiens, UniProt Q6ZN32 1-361); settings: protein: recombinant; tags: N-terminal GST; dsDNA, one strand shown
# T7 sequence: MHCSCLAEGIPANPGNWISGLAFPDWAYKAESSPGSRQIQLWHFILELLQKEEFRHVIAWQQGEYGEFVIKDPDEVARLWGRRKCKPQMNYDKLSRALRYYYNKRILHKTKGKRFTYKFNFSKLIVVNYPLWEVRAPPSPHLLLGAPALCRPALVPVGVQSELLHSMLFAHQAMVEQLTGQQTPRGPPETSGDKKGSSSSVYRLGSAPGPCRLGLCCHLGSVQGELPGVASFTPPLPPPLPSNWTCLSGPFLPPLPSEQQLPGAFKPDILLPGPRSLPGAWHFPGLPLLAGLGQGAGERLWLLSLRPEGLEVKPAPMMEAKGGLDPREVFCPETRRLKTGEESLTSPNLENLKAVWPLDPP
# Method in brief: as §1
# ETS2 = biological target: T8, ETS2 (Homo sapiens, UniProt P15036 1-469); settings: protein: recombinant; tags: N-terminal GST; dsDNA, one strand shown
# T8 sequence: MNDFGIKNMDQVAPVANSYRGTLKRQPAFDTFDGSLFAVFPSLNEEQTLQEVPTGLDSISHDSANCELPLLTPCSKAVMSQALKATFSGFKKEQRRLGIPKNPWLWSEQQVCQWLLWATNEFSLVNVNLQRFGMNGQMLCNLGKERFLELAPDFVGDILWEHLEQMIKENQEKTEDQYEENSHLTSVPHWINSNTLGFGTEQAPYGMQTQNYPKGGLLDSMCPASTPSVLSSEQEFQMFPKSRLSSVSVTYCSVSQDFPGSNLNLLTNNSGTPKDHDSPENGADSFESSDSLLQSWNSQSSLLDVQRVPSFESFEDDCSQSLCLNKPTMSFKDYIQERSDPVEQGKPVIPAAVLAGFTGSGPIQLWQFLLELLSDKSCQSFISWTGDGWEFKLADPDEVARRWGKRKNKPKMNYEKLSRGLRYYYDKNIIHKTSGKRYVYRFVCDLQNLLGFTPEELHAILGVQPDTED
# Method in brief: as §1
# SPDEF = biological target: T9, SPDEF (Homo sapiens, UniProt O95238 1-335); settings: protein: recombinant; tags: N-terminal GST; dsDNA, one strand shown
# T9 sequence: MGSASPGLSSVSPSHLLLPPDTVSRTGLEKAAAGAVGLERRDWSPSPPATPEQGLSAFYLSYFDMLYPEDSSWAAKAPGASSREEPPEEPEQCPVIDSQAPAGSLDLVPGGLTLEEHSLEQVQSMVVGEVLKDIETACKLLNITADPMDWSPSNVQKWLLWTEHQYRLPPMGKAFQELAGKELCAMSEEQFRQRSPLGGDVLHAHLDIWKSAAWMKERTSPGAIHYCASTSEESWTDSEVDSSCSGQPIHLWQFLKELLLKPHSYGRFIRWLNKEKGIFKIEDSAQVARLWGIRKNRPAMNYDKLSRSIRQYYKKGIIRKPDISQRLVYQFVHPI
# Method in brief: as §1
# ETV7 = biological target: T10, ETV7 (Homo sapiens, UniProt Q9Y603 1-341); settings: protein: recombinant; tags: N-terminal GST; dsDNA, one strand shown
# T10 sequence: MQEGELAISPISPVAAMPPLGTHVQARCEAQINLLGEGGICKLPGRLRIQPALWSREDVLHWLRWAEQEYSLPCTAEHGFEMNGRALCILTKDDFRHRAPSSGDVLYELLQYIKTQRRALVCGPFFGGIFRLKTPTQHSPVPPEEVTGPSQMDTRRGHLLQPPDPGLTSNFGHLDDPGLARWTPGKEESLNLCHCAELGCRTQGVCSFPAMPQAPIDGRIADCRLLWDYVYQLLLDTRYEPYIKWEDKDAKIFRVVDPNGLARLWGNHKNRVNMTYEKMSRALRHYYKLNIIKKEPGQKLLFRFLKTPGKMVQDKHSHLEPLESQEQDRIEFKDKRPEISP
# Method in brief: as §1
# ELF5 = biological target: T11, ELF5 (Homo sapiens, UniProt Q9UKW6-2 1-255); settings: protein: recombinant; tags: N-terminal GST; dsDNA, one strand shown
# T11 sequence: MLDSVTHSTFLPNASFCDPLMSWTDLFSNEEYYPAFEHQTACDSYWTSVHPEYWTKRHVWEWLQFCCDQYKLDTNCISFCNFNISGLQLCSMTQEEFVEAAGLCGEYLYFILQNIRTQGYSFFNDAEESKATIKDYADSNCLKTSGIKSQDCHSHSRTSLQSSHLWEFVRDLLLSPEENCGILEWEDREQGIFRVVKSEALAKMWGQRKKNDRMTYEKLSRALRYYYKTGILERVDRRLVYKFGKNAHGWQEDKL
# Method in brief: as §1
# ETV3 = biological target: T12, ETV3 (Homo sapiens, UniProt P41162-2 1-143); settings: protein: recombinant; tags: N-terminal GST; dsDNA, one strand shown
# T12 sequence: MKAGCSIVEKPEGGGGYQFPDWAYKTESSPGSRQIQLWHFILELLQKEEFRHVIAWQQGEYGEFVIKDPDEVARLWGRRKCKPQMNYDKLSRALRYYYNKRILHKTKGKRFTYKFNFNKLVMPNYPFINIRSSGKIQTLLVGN
# Method in brief: as §1
# ETV6 = ETV6 (Homo sapiens, UniProt P41212 1-452); settings: protein: recombinant; tags: N-terminal GST; dsDNA, one strand shown
# Method in brief: as §1
# ETV6, sequence (P41212 whole entry): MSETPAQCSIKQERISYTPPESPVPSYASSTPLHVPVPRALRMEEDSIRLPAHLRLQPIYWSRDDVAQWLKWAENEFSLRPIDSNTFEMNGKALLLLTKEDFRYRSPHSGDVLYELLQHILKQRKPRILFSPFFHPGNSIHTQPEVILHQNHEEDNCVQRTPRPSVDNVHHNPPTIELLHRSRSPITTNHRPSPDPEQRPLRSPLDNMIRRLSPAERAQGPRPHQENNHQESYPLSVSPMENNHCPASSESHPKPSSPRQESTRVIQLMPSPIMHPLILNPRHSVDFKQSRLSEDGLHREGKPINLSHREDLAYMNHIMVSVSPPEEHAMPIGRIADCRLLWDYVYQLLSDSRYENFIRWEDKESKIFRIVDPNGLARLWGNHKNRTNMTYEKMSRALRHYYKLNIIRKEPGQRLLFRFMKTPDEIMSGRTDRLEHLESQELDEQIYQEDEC
# ETV5, sequence (P41161 whole entry): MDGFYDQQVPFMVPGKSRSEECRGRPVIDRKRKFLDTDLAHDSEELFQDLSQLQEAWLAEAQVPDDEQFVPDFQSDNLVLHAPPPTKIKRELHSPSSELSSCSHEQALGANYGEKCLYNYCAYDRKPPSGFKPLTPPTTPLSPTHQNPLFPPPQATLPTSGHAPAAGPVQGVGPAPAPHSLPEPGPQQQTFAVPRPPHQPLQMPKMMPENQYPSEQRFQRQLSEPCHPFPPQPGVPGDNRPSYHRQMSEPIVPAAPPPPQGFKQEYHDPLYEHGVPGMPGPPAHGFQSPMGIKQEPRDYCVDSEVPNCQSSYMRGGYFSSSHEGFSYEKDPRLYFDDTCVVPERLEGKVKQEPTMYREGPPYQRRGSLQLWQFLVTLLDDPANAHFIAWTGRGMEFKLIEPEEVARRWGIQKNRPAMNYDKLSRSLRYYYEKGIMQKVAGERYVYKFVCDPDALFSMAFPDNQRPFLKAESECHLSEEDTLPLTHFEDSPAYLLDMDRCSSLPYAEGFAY
# ELF4, sequence (Q99607 whole entry): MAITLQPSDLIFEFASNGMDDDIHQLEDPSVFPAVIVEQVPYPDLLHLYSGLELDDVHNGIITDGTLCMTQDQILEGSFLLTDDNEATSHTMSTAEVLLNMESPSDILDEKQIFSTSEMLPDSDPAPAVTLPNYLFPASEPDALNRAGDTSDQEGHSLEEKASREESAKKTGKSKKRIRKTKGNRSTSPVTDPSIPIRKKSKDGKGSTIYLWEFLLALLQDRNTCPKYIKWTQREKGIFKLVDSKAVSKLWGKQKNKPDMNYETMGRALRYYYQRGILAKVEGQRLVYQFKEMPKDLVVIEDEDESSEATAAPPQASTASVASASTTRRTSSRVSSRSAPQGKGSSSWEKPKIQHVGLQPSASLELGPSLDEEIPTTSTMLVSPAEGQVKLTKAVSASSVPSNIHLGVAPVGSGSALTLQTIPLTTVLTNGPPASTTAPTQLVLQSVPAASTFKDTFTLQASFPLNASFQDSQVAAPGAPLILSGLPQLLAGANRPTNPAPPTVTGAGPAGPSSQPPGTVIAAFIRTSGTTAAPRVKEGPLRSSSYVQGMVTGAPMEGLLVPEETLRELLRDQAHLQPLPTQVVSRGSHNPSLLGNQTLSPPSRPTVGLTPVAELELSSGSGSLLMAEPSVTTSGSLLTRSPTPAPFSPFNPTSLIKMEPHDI
# CRX, sequence (O43186 whole entry): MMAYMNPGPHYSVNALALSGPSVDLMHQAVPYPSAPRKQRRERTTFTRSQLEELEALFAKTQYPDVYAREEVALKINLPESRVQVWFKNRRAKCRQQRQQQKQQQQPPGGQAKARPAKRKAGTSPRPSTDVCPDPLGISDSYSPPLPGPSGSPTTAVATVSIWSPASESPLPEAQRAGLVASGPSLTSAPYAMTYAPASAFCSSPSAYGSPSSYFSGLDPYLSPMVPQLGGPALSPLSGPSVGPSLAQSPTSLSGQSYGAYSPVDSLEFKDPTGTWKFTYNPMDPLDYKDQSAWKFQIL
# HSF1, sequence (Q00613 whole entry): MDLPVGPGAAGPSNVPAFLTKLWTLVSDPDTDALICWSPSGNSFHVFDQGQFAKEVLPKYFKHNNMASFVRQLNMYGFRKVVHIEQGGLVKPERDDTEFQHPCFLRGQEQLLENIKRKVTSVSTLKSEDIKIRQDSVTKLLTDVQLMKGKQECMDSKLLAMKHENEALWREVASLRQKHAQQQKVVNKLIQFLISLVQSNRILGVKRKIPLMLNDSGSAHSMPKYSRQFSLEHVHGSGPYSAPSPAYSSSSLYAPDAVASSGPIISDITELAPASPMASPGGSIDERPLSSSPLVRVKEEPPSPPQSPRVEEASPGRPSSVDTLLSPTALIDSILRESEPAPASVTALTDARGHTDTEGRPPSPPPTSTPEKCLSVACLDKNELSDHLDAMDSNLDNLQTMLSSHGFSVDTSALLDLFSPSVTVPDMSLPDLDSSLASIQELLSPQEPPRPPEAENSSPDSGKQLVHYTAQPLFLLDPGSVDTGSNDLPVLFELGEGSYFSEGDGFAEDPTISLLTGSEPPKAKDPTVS
# ETV1, sequence (P50549 whole entry): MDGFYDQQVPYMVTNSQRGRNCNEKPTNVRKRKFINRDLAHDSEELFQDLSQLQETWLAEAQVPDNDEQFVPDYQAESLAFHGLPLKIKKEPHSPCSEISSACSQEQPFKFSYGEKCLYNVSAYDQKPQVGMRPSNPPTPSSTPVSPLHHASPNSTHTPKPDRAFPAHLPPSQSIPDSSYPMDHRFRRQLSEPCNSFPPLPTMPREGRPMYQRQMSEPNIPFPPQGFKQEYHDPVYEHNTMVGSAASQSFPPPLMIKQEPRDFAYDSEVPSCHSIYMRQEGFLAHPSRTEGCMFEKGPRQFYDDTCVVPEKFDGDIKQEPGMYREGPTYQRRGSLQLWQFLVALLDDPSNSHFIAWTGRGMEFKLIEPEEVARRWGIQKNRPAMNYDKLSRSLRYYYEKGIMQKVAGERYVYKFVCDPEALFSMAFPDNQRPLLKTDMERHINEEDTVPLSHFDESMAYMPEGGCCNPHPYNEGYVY
sequence,measurement,setting,value
ATTTGA,binding signal,FEV,"1.17 fold enrichment (6-mer frequency, TF over GST control)"
same,binding signal,ETV5,"1.16 fold enrichment (6-mer frequency, TF over GST control)"
same,binding signal,HSF1,"1.21 fold enrichment (6-mer frequency, TF over GST control)"
same,binding signal,SPIC,"1.11 fold enrichment (6-mer frequency, TF over GST control)"
same,binding signal,ELF4,"1.21 fold enrichment (6-mer frequency, TF over GST control)"
same,binding signal,ELK4,"1.07 fold enrichment (6-mer frequency, TF over GST control)"
same,binding signal,ETV2,"1.16 fold enrichment (6-mer frequency, TF over GST control)"
same,binding signal,ELF3,"1.16 fold enrichment (6-mer frequency, TF over GST control)"
same,binding signal,CRX,"1.41 fold enrichment (6-mer frequency, TF over GST control)"
same,binding signal,ETV1,"1.2 fold enrichment (6-mer frequency, TF over GST control)"
same,binding signal,ERF,"1.14 fold enrichment (6-mer frequency, TF over GST control)"
same,binding signal,ETV3L,"1.25 fold enrichment (6-mer frequency, TF over GST control)"
same,binding signal,ETS2,"1.2 fold enrichment (6-mer frequency, TF over GST control)"
same,binding signal,SPDEF,"1.19 fold enrichment (6-mer frequency, TF over GST control)"
same,binding signal,ETV7,"1.28 fold enrichment (6-mer frequency, TF over GST control)"
same,binding signal,ELF5,"1.12 fold enrichment (6-mer frequency, TF over GST control)"
same,binding signal,ETV3,"1.21 fold enrichment (6-mer frequency, TF over GST control)"
same,binding signal,ETV6,"1.16 fold enrichment (6-mer frequency, TF over GST control)"
